Test results published in PubChem BioAssay (NCATS).
Inconclusive results are not listed. Calls of active or inactive are those of the source. Unless noted, the call rests on the fitted dose curve; in most records, active means well fitted curve in the direction sought with a large enough effect; inconclusive means small, poorly fitted or top-dose-only effect, or another doubt; inactive means no such curve, though single readings can be large; an effect the other way counts as inactive or inconclusive.

Experiments:
[1] = molecular target: alpha-glucosidase (Oryza sativa, rice) (UniProt Q653V4); experiment: Counterscreen for Glucocerebrosidase Inhibitors: qHTS Assay for Rice alpha-Glucosidase at pH 5.0 (AID 997)
Summary of the method: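 Rice alpha-glucosidase (4 nM final) with 400 uM 4-methylumbelliferyl-alpha-D-glucopyranoside in citrate buffer pH 5.0, 20 min at room temperature, stopped at pH 10; fluorescence 365/440 nm, compounds 0.7 nM–77 uM, AC50 from Hill fits.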

[2] = Validation of Assay for Modulators of Lamin A Splicing (AID 1459; active means well fitted curve in the direction sought with a large enough effect in the signal ratio; the % refers to the signal ratio;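 further: cells exposed to compound for two days before reading; ratio rise marks activators and ratio drop marks inhibitors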)
Summary of the method: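 S3 HeLa cells stably expressing a lamin A-EGFP splicing minigene and DsRed2 were seeded at 600 cells/well in Opti-MEM with 2% FBS, pin-dosed, and incubated 48 hrs at 37 °C, 5% CO2. Laser-scanning cytometry (488 nm) gave GFP/RFP total intensity ratio.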

[3] = molecular target: DNA repair nuclease/redox regulator APEX1 (Homo sapiens) (UniProt P27695); experiment: qHTS Validation Assay for Inhibitors of the Human Apurinic/apyrimidinic Endonuclease 1 (APE1) (AID 1705; further: potency means the concentration at half of the fitted maximal effect)
Summary of the method: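 Human APE1 was preincubated with compound for 15 min at room temperature, then 50 nM (final) THF-abasic double-stranded DNA substrate bearing 5'-TAMRA and 3'-BHQ-2 was added. Incision-driven fluorescence rise (ex 525/em 598 nm) was read kinetically.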

[4] = Counterscreen for APE1 Inhibitors: Fluorescent Dye Displacement Validation Assay (AID 1707)
Summary of the method: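 Assay buffer: Tris-HCl pH7.5 with 50mM NaCl, 2 mM MgCl2, 0.01% Tween-20. Dye 250 nM, duplex 50 nM final. Readout: decrease in ThO endpoint fluorescence, 480 nm excitation, 540 nm emission.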

[5] = molecular target: Endonuclease 4 (Escherichia coli (strain K12)) (UniProt P0A6C1); experiment: Counterscreen for APE1 Inhibitors: qHTS Validation Assay for Inhibitors of Endonuclease IV (AID 1708)
Summary of the method: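 Enzymatic AP-site incision assay using a double-stranded THF substrate labelled with TAMRA and BHQ-2; released fluorescence signals activity. Enzyme 2 nM, substrate 50 nM, 15 min compound preincubation.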

[6] = qHTS for differential inhibitors of proliferation of Plasmodium falciparum line 7G8 (AID 1815);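 further: parasite growth measured after three days of incubation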; further: potency means the concentration at half of the fitted maximal effect
[7] = qHTS for differential inhibitors of proliferation of Plasmodium falciparum line GB4 (AID 1816); settings: Potency: Plasmodium falciparum GB4 proliferation inhibition;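 further: parasite growth measured after 72 h incubation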; further: potency means the concentration at half of the fitted maximal effect
[8] = qHTS for differential inhibitors of proliferation of Plasmodium falciparum line 3D7 (AID 1876); further: potency means the concentration at half of the fitted maximal effect

Measured: Potency

Sequence of DNA repair nuclease/redox regulator APEX1 (Homo sapiens) (P27695 whole entry, looked up): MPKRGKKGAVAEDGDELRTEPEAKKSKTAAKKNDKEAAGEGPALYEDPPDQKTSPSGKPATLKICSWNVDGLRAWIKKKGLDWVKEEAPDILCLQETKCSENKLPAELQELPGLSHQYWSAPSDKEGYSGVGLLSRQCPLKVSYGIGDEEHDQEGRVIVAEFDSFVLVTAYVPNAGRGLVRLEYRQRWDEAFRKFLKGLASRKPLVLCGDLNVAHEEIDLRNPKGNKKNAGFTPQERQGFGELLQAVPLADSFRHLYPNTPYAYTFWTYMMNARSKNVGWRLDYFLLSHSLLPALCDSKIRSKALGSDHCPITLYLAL

C=CCn1c(=O)c2c(nc(-c3ccc(S(=O)(=O)O)cc3)n2C)n(C)c1=O
inactive: all assays above

[Li+]
inactive: all assays above

CC[C@H](NC(=O)c1c(C)c(-c2ccccc2)nc2ccccc12)c1ccccc1
active: [6] 7.08 µM | [7] 11.2 µM
not listed: [8]
inactive: all other assays above

C=CCN1CCc2c(cc(O)c(O)c2Cl)C(c2ccccc2)C1 (stereo not drawn)
active: [6] 5.01 µM | [7] 5.01 µM | [8] 7.94 µM
not listed: [1]
inactive: all other assays above

COC(=O)C(C)(N)Cc1ccc(O)cc1 (stereo not drawn)
inactive: [2] | [3] | [4] | [5]
active: [7] 14.1 µM

CCCCCC[C@@H]([C@@H](C)O)n1cnc2c(N)ncnc21
inactive: [2] | [3] | [4] | [6] | [7]

N[C@H]1CONC1=O
not listed: [1] | [5]
inactive: all other assays above

C=CC[C@H](N)C(=O)O
inactive: all assays above

Nc1ccc(N2C(=O)c3ccccc3C2=O)c(Cl)c1
inactive: all assays above

COc1cccc(OC)c1OCCNCC1CSc2ccccc2O1 (stereo not drawn)
active: [6] 7.94 µM | [7] 4.47 µM
inactive: [2] | [3] | [4]

CCOC(=O)C12CC1/C(=N/O)c1ccccc1O2 (stereo not drawn)
not listed: [1]
inactive: all other assays above

O=[N+]([O-])c1cccc2c(Br)[nH]nc12
not listed: [7]
inactive: all other assays above

N#CC(C#N)=C(N)/C(C#N)=C/c1ccc(O)cc1
inactive: [1] | [2] | [3] | [4] | [5]

N#C/C(=C\c1ccc(O)c(O)c1)C(=O)NCCc1ccccc1
active: [6] 8.91 µM | [7] 10 µM | [8] 11.2 µM
inactive: all other assays above

Cn1ccnc1
not listed: [5]
inactive: all other assays above

C[C@H](NC(=O)/C(C#N)=C/c1ccc(O)c(O)c1)c1ccccc1
active: [6] 7.08 µM | [7] 11.2 µM | [8] 14.1 µM
inactive: all other assays above

CNc1ncnc2c1ncn2[C@H]1C[C@H](OP(=O)(O)O)[C@@H](COP(=O)(O)O)O1
not listed: [1] | [5]
inactive: all other assays above

O[Si](CCCN1CCCCC1)(c1ccc(F)cc1)C1CCCCC1 (stereo not drawn)
active: [6] 0.0708 µM | [7] 0.0398 µM | [8] 0.0794 µM
inactive: [2] | [3] | [4]

c1ccc2nc(C3=NCCN3)ccc2c1
not listed: [7]
inactive: all other assays above

CO/N=C(\C(=O)N[C@@H]1C(=O)N2C(C(=O)O)=C(CSc3nc(=O)c(O)nn3C)CSC12)c1csc(N)n1 (stereo partly drawn)
active: [3] 2.24 µM
not listed: [1] | [5]
inactive: all other assays above

CCCCCCN(CCCCCC)C(=O)Cc1c(-c2ccc(F)cc2)[nH]c2ccccc12
active: [6] 5.01 µM | [7] 3.98 µM | [8] 5.01 µM
inactive: all other assays above

Cc1cccc(C2CN(C)CCc3c2cc(O)c(O)c3Cl)c1 (stereo not drawn)
active: [6] 7.94 µM | [7] 8.91 µM | [8] 8.91 µM
not listed: [1]
inactive: all other assays above

Nn1nnc2ccccc21
active: [6] 12.6 µM
not listed: [7] | [8]
inactive: all other assays above

OCC1NCC(O)C(O)C1O (stereo not drawn)
not listed: [1]
inactive: all other assays above

C#CC(N)CCC(=O)O (stereo not drawn)
not listed: [1] | [5]
inactive: all other assays above

CCN(CC)CCOC(=O)c1cc(Cl)c(N)cc1OC
inactive: all assays above

CCCOC(=O)c1c(-c2ccccc2)nc(CC)c(C(=O)SCC)c1CCC
active: [6] 12.6 µM | [7] 11.2 µM
not listed: [8]
inactive: all other assays above

O=C(O)/C=C/c1ccc(O)c(O)c1
inactive: all assays above

N[C@@H](Cc1ccc(O)c(I)c1)C(=O)O
inactive: all assays above

N=C(N)c1ccc(N)cc1
not listed: [3] | [7]
inactive: all other assays above

COC(=O)[C@H](NC(=O)c1cc(-c2ccccc2)nc2ccccc12)c1ccccc1
inactive: [1] | [2] | [3] | [8]
active: [6] 11.2 µM

CCCCS(=N)(=O)CC[C@H](N)C(=O)O (stereo partly drawn)
inactive: [2] | [3] | [5]
active: [6] 12.6 µM | [7] 11.2 µM

CCC(=O)N1CCN(C(=O)c2ccccc2)CC1
inactive: [1] | [2] | [3]

Cn1cc(C(=O)OCC2CCN(CCNS(C)(=O)=O)CC2)c2ccccc21
inactive: [1] | [2] | [3]
active: [6] 10 µM

N=S(=O)(O)Cc1noc2ccccc12
inactive: [2] | [3] | [4] | [8]

NC(=O)CC[C@H](N)C(=O)O
not listed: [1] | [4]
inactive: all other assays above

COc1cc(C(O)C(=O)O)ccc1O (stereo not drawn)
not listed: [1] | [3]
inactive: all other assays above

O=C(OCCN1CCOCC1)C1(c2ccccc2)CCCCC1
active: [7] 10 µM
inactive: [1] | [2] | [3] | [4]

O=C(O)c1cc(=O)cc(C(=O)O)[nH]1
not listed: [3]
inactive: all other assays above

Cn1c(=O)c2[nH]c(-c3ccc(S(=O)(=O)O)cc3)nc2n(C)c1=O
inactive: [1] | [2] | [3] | [5]

CCCCCCCCCCC/C=C\C(C)(C)/C=C\CCCC(=O)O
active: [3] 35.5 µM
not listed: [5] | [6]
inactive: all other assays above

NC1CCN(O)C1=O (stereo not drawn)
not listed: [1] | [3]
inactive: all other assays above

O=C1NC(=O)c2cc(Nc3ccccc3)c(Nc3ccccc3)cc21
active: [6] 8.91 µM | [7] 10 µM | [8] 12.6 µM
not listed: [5]
inactive: all other assays above

C=CC1(C)CC(=O)C2(O)C(C)(O1)C(OC(C)=O)C(O)C1C(C)(C)CCC(O)C12C (stereo not drawn)
inactive: [2] | [3] | [5] | [7] | [8]

CC1=C(C(=O)O)N2C(=O)[C@@H](NC(=O)C(N)C3=CCC=CC3)[C@H]2SC1 (stereo partly drawn)
not listed: [1] | [4]
inactive: all other assays above

Cc1ccc2c(c1)C(N1CCN(C)CC1)=Nc1cccnc1N2
inactive: [1] | [2] | [3] | [4]

COc1cc2c(CCNC(C)=O)c[nH]c2cc1O
active: [3] 39.8 µM
not listed: [4] | [7]
inactive: all other assays above

NCCC1CCCC(CCN)N1 (stereo not drawn)
inactive: [2] | [4] | [6] | [7] | [8]

N#C/C(=C\c1ccc(O)c(O)c1)C(=O)NCCCNC(=O)/C(C#N)=C/c1ccc(O)c(O)c1
inactive: [1] | [2] | [3]

O=S(=O)(c1cccc2c(Cl)cccc12)N1CCCNCC1
active: [6] 5.01 µM | [7] 3.16 µM | [8] 14.1 µM
inactive: [1] | [2] | [3]

CC(N)(Cc1ccc(O)c(O)c1)C(=O)O (stereo not drawn)
inactive: [2] | [4] | [5] | [6] | [8]

CN(C)C(=O)/N=N/C(=O)N(C)C
not listed: [1] | [3]
inactive: all other assays above

O=c1cc(O)cc(/C=C/c2ccc(O)c(O)c2)o1
inactive: [2] | [5]
active: [3] 0.794 µM | [6] 8.91 µM | [7] 12.6 µM

NCCCCN
not listed: [3]
inactive: all other assays above

COc1cc(N)c(Cl)cc1C(=O)OCCN1CCCCC1
inactive: [1] | [2] | [3] | [8]

CNC(=O)c1cc2c(cn1)[nH]c1ccccc12
active: [6] 12.6 µM
inactive: [1] | [2] | [4] | [5]

Nc1ccc(-c2ccc3ccccc3n2)cc1
inactive: [1] | [2] | [3]

Nc1ncnc2c1ncn2C1CCCO1 (stereo not drawn)
inactive: [2] | [5] | [6] | [7] | [8]
